Experimental data as given in PubChem BioAssay AID1438 (Sanford-Burnham Center for Chemical Genomics, 2008).
Out of some 2,200 compounds screened, about 45 (2%) were called active. The list is a sample of the results. Entries with a potency or affinity are not part of this list. Values without a mark were called inactive. How the calls were made is not given here.

Each molecule was assayed against Runt-related transcription factor 1 (Homo sapiens) + Core-binding factor subunit beta (Homo sapiens) (UniProt Q01196+Q13951) (assay: Runt domain/CBFb-SMMHC interaction disruptors – biochemical, TR-FRET (AID 1438)). Settings: at 20 µM, hits give high values.
Chain of Runt-related transcription factor 1 (Homo sapiens) + Core-binding factor subunit beta (Homo sapiens) (Q01196 whole entry, looked up, the tested form may be a part): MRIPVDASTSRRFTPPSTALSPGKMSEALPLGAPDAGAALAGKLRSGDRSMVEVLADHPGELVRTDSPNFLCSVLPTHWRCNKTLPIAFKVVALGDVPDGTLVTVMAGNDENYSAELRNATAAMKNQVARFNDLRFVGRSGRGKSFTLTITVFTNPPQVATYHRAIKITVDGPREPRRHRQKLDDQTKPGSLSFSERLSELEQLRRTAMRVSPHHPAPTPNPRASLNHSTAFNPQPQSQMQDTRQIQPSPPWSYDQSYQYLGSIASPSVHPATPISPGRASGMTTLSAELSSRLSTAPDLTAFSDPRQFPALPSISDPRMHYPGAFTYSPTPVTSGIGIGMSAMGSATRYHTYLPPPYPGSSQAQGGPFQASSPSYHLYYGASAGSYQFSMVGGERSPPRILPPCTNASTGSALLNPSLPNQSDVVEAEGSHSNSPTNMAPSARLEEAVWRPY
Chain of Runt-related transcription factor 1 (Homo sapiens) + Core-binding factor subunit beta (Homo sapiens) (Q13951 whole entry, looked up, the tested form may be a part): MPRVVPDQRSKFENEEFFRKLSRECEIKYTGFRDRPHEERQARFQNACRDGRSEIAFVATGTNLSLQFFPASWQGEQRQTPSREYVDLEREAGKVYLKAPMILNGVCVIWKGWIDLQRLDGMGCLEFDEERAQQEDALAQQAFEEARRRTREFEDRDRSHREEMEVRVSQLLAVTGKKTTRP

Row | SMILES | inhibition
1 | O=C(O)c1c2c(nc3ccccc13)/C(=C/c1ccc(O)cc1)CC2 | -6.6%
2 | Cc1cccn2c(=O)c(/C=C(\C#N)C(N)=O)c(Oc3ccccc3)nc12 | -15.3%
3 | N#Cc1c(N)n(CCc2ccc(F)cc2)c2nc3ccccc3nc12 | 32%
4 | CC(C)OC(=O)c1c2nc3ccccc3nc2n2c1[nH]c(=O)c1ccccc12 | -203%
5 | COc1ccc(N2C3=C(C(=O)CC(C)(C)C3)C(c3ccccc3OC)C3=C2CC(C)(C)CC3=O)cc1 | 2.8%
6 | COc1ccc(C2C3=C(CC(C)(C)CC3=O)Nc3c2c(=O)[nH]c2nc(C)nn32)cc1 (stereo not given) | 17.2%
7 | COCCOC(=O)C1=C(C)NC2=C(C(=O)CC(C)(C)C2)C1c1cccnc1 (stereo not given) | 35.5%
8 | O=S(=O)(Nc1ccc(-c2nc3cccnc3s2)cc1)c1cccs1 | 29.2%
9 | Cc1cc(Nc2ccccc2)nc2cc(O)ccc12 | 15.5%
10 | COc1nc(N)c(S(=O)(=O)c2ccccc2)cc1C#N | 8.9%
11 | CCOC(=O)C1=C(CSc2nc3c(cc2C#N)CN(C)CC3)OC(N)=C(C#N)C1c1ccccc1 (stereo not given) | 29.2%
12 | CC(C)OC(=O)CC(=O)CSc1nc2c(cc1C#N)CCCCCC2 | 38.5%
13 | COc1ccc(OCCn2cc(/C=C(\C#N)C(=O)NCc3ccco3)c3ccccc32)cc1 | -10.8%
14 | COc1ccc(CNC(=O)c2cc3c(=O)n4ccccc4nc3n(Cc3cccnc3)c2=N)cc1 | 29.1%
15 | Cc1ccc2[nH]cc(C(=O)CN3CCC4(CC3)OCCO4)c2c1 | 2.6%
16 | O=C(c1ccccc1)c1cnc(Nc2ccc(Cl)c(Cl)c2)s1 | 29.7%
17 | Cc1cccn2c(=O)c(/C=C(\C#N)C(=O)NC3CCS(=O)(=O)C3)c(N3CC(C)OC(C)C3)nc12 (stereo not given) | -39.6%
18 | O=C1C2C3C=CC(CO)(O3)C2C(=O)N1c1ccc(-c2ccccc2)cc1 (stereo not given) | 27.4%
19 | CCc1cc2c(COC(=O)c3c(C)noc3C)cc(=O)oc2cc1O | -33.2%
20 | CCOC(=O)c1cc2c(=O)n3ccccc3nc2n(Cc2ccco2)c1=NC(=O)c1cccc(OC)c1 | -10.1%
21 | Cc1cccn2c(=O)c3cc(C(N)=S)c(=N)n(CCCN4CCOCC4)c3nc12 | -11.3%
22 | CCN(CC)c1ccc2cc(C(=O)Nc3cccnc3N3CCOCC3)c(=O)oc2c1 | -26.6%
23 | C=CCNc1sc(C(=O)c2cccs2)c(N)c1C#N | -0.1%

Row | SMILES | inhibition
24 | CCCOc1c(Br)cc(C2C3=C(CCCC3=O)N(C)C3=C2C(=O)CCC3)cc1OC | 41.4%
25 | N=c1c(C(=O)NCc2ccc(F)cc2)cc2c(=O)n3ccccc3nc2n1CCCN1CCOCC1 | 38.7%
26 | CCN1CCc2nc(SCC(=O)Nc3ccc(OC)cc3)c(C#N)cc2C1 | 20.7%
27 | Cc1cccn2c(=O)c3cc(C(=O)NCc4ccco4)c(=N)n(CCc4ccccc4)c3nc12 | -9.3%
28 | CCOC(=O)CCc1c(C)c(C#N)c2nc3ccccc3n2c1-n1ccnc1 | -4%
29 | CN(C)c1cccc(C(=O)OCc2cc(=O)oc3cc(O)ccc23)c1 | 47.5%
30 | N=c1c(C(=O)NCc2ccco2)cc2c(=O)n3ccccc3nc2n1Cc1ccccc1 | 65% (active)
31 | O=C(Cc1c2ccccc2nc2ccccc12)c1ccccc1 | 48.7%
32 | CCOC(=O)c1cc2c(=O)n3ccccc3nc2n(Cc2ccco2)c1=NC(=O)c1ccc(OC)cc1 | -16.9%
33 | CCN1C2=C(C(=O)CCC2)C(c2ccc(O)c(Br)c2)C2=C1CCCC2=O | 19.7%
34 | Cc1nc2c(c(=O)n1Cc1ccco1)c1nc3ccccc3nc1n2Cc1ccccc1 | 80.9% (active)
35 | Clc1ccc(C2=NN(c3ccccc3)C(c3ccco3)C2)cc1 (stereo not given) | 37.8%
36 | O=C(Nc1nc2c(s1)CN(Cc1ccccc1)CC2)C1CCCC1 | -11.2%
37 | CCOCCCn1c(=N)c(C(=O)NCc2ccc3c(c2)OCO3)cc2c(=O)n3cccc(C)c3nc21 | 1.9%
38 | CC(=O)N=c1c(C#N)cc2c(=O)n3cccc(C)c3nc2n1Cc1ccco1 | -8.8%
39 | Cc1cc(=O)oc2c(CN3CC(C)OC(C)C3)c(O)c(Cl)cc12 (stereo not given) | -12.9%
40 | CCCCNC(=O)c1cc2c(=O)n3cccc(C)c3nc2n(Cc2ccccc2)c1=N | 33.9%
41 | COc1cc(/C=C(\C#N)C(=O)Nc2cccc3ncccc23)cc(OC)c1OC | 18.6%
42 | COCCN1C=C(C(=O)OC)C(c2cc(Br)c(OC)c(OC)c2)C(C(=O)OC)=C1 | 47.6%
43 | CN(C)CCNc1c2c(c(C#N)c3nc4ccccc4n13)CCCC2 | 21.3%
44 | N#Cc1c2c(c(Nc3ccccc3)n3c1nc1ccccc13)CCC2 | 33.8%
45 | CCN1C=C(C(=O)OC)C(c2cccc(OC)c2OC)C(C(=O)OC)=C1 | -23.2%
46 | COc1ccc(-c2cc(C(F)(F)F)n3nc(N)nc3n2)cc1 | 25.3%

Row | SMILES | inhibition
47 | O=C1C=CC(=O)N1c1cccc(-c2ccccc2)c1 | -6.3%
48 | N#Cc1cc2cc3c(cc2nc1NCCNC(=S)NCCCN1CCOCC1)OCO3 | -18.1%
49 | COCCn1c(=N)c(C(=O)NCCc2ccc(OC)cc2)cc2c(=O)n3cccc(C)c3nc21 | 23.3%
50 | Cc1c2c(n3c(nc4ccccc43)c1C#N)N(CCN(C)C)CC2 | -12.2%
51 | CNS(=O)(=O)c1ccc2nc(NC(=O)c3ccc(N4C(=O)CCC4=O)cc3)sc2c1 | -3.6%
52 | O=c1[nH]c2ccccc2n2c(-c3ccccc3)nnc12 | 84.1% (active)
53 | CCOc1ccc2nc(NCCNC(=O)CC)c(C#N)cc2c1 | 33.5%
54 | COc1c(O)ccc2c1CN1CCc3cc4c(cc3C1C2)OCO4 (stereo not given) | -9.6%
55 | c1ccn2c(c1)nc1c2nc2ccccn21 | 8.5%
56 | COc1ccc(OC)c(N=c2ssnc2Cl)c1 | -11.1%
57 | Cc1ccccc1C(=O)N=c1c(C#N)cc2c(=O)n3cccc(C)c3nc2n1Cc1ccco1 | 47%
58 | CCOC(=O)c1cc2c(=O)n3cccc(C)c3nc2n(CC(C)C)c1=NC(=O)c1ccco1 | -5.3%
59 | CCOC(=O)C1=C(Cc2ccc(C)cc2)C(=O)c2ccccc2C1=O | 45.1%
60 | CCOC(=O)c1c(NC(=O)CSc2ncccn2)sc2c1CCN(Cc1ccccc1)C2 | -5.3%
61 | CC(C)OCCCn1c(=N)c(C(N)=S)cc2c(=O)n3ccccc3nc21 | 49.7%
62 | Cn1c(=O)nc2n(Cc3ccccc3)c3ccccc3cc-2c1=O | 36.1%
63 | Cc1nc2[nH]c(=O)c3c(n2n1)NC1=C(C(=O)CC(C)(C)C1)C3c1ccc(F)cc1 (stereo not given) | 46.7%
64 | CC(=O)c1c(N2CCN(C)CC2)nc(=S)n(Cc2ccccc2)c1C | 15.7%
65 | Fc1ccc(CSc2nc3ncccc3[nH]2)cc1 | -9.6%
66 | C=CCOc1ccc(C2C(C#N)=C(N)N(Nc3ccccc3)C3=C2C(=O)CCC3)cc1OC (stereo not given) | 32.3%
67 | COc1cc(/C=N/N2CCN(C3c4ccccc4-c4ccccc43)CC2)cc(OC)c1O | 33.8%
68 | O=C(COC(=O)COc1ccccc1[N+](=O)[O-])NC1CCCC1 | -6%
69 | CN1CCc2cc3c(c4c2[C@H]1[C@H](O)c1ccccc1-4)OCO3 | 18.4%

Row | SMILES | inhibition
70 | CC1CCc2c(sc(Nc3nc4c(F)cccc4s3)c2C(N)=O)C1 (stereo not given) | 48.6%
71 | Cc1cccc(C)c1NC(=O)COC(=O)c1c2c(nc3ccccc13)/C(=C\c1ccc3c(c1)OCO3)CCC2 | 1.3%
72 | Cn1c(C(=O)NCCC2=CCCCC2)cc2c(=O)n3ccccc3nc21 | 34.3%
73 | CC1(C)CC(=O)C2=C(C1)Nc1ccccc1NC2 | -9.5%
74 | COc1ccc(/C=C2/C(=O)ON=C2c2ccccc2)cc1OC | -3.7%
75 | CNc1sc(C(=O)c2cccs2)c(N)c1-c1nc2ccccc2s1 | 35.8%
76 | C=CCNc1nc(NCc2ccccc2)c(C#N)c2c1CN(C)CC2 | 31.3%
77 | COCCCNC(=S)NCCNc1nc2c(C)c(C)ccc2cc1C#N | -1.9%
78 | Cc1cc(N2C(=O)C=CC2=O)c([N+](=O)[O-])cc1C | 52.7% (active)
79 | CC(=O)N=c1c(C#N)cc2c(=O)n3ccccc3nc2n1Cc1ccccc1 | 47.4%
80 | Cc1ccc(C2C3=C(CC(C)(C)CC3=O)Nc3[nH]c(=S)[nH]c(=O)c32)cc1 (stereo not given) | 39.6%
81 | c1ccc(-c2onc3cc4c(cc23)OCCO4)cc1 | 17.4%
82 | N#Cc1c(NC(=O)CSc2ncc(-c3ccccc3)n2CC2CCCO2)sc2c1CCCC2 (stereo not given) | -3.3%
83 | Cc1cccn2c(=O)c3cc(C(=O)NCc4ccco4)c(=N)n(C(C)C)c3nc12 | 32.5%
84 | CCCNC(=O)Cn1sc2nc(C)cc(C)c2c1=O | -3.9%
85 | CCOC(=O)c1cc2c(=O)n3ccccc3nc2n(CCCOC)c1=NC(=O)c1cccnc1 | 47.6%
86 | CCc1ccc(S(=O)(=O)Nc2ccc(-c3nc4cccnc4s3)cc2)s1 | 44%
87 | COCCCNC(=S)NCCCNc1nc2cc(C)cc(C)c2cc1C#N | -6.6%
88 | O=C1CCCC2=C1C(c1ccc(Br)cc1)c1c([nH]c(=S)[nH]c1=O)N2 (stereo not given) | 42.6%
89 | Nc1c(C(=O)NCc2ccco2)c2nc3ccccc3nc2n1CCc1ccccc1 | 42.7%
90 | Cc1c(O)ccc2c3c(c(=O)oc12)CCC(C)C3 (stereo not given) | 19.7%
